Measurements: PubChem BioAssay AID743327 (National Center for Advancing Translational Sciences (NCATS), 2014)
Active and inactive are the calls of the source. Calls follow the shape of the full dose curve.

assay: qHTS profiling of Chloroquine Analogs as inhibitors of Plasmodium falciparum (HB3) proliferation; conditions: P. falciparum HB3 proliferation; series mostly up to 28.7 µM
From the text: Plasmodium falciparum is a virulent malarial parasite that kills 1-2 million people worldwide each year. Transmitted by mosquitoes, the sporozoite form of the parasite enters the blood stream to infect hepatocytes, where they become merozoites that infect red blood cells (erythrocytes). Within erythrocytes, merozoites begin a […] cycle of growth and division, after which the parasite is released to infect new red blood cells. Gametocytes, which form within erythrocytes as well, circulate in the bloodstream and are ingested by the mosquito, thereby completing the life cycle. To profile malarial isolates for differential chemical responses and to identify inhibitors of malarial growth, an assay that measures P. falciparum growth and replication within erythrocytes was employed. This assay uses a DNA binding fluorescent dye (SYBR Green) to detect parasite DNA following cell lysis. Because mature erythrocytes lack DNA, only Plasmodium-derived DNA is detected.
The SYBR Green viability assay was adapted from a method described previously (Plouffe et al., 2008). For screening 3 ul culture medium was dispensed into 1536 well black clear bottom plates (Aurora Biotechnologies) using a Multidrop Combi (Thermo Fisher Scientific Inc.), 23 nL compounds in DMSO were added by a pin tool (Kalypsys), and 5 ul of erythrocytes infected with P. falciparum (0.3% parasitemia, 2.5% hematocrit final concentration) were added. The plates were incubated at 37 C in a humidified incubator in 5% CO2 for 72 h, and 2 ul lysis buffer (20 mM Tris HCl, 10 mM EDTA, 0.16% saponin, 1.6% triton X, 10X SYBR Green I supplied as 10,000X […] by Invitrogen) was added to each well. The plates were mixed for 25 sec with gentle shaking and incubated overnight at room temperature in the dark. The following morning, fluorescence intensity at 485(14) nm excitation and 535(25) nm emission wavelengths was measured on an EnVision (Perkin Elmer) plate reader. Plate reads were normalized relative to the control inhibitor (0.29 uM artemisinin) and vehicle (DMSO) wells present on each plate and then corrected by an algorithm using vehicle-only control plates at the beginning and end of the compound plate stack.

Structure (SMILES) | Potency
O=CN(O)CCCP(=O)(O)O | 0.473 µM (active)
CSc1cccc(NC(=O)CC[C@H]2O[C@@H]3O[C@]4(C)CC[C@H]5[C@H](C)CC[C@@H]([C@@H]2C)[C@@]35OO4)c1 | 0.0188 µM (active)
C[C@@H]1[C@@H](CC(C[C@H]2O[C@@H]3O[C@]4(C)CC[C@@H]5[C@H](C)CC[C@@H]([C@H]2C)[C@@]35OO4)C[S+](=O)([O-])c2ccc(COC(=O)N(C)C)cc2)O[C@@H]2O[C@]3(C)CC[C@H]4[C@H](C)CC[C@@H]1[C@@]24OO3 (stereo not given in full) | 0.0067 µM (active)
COc1ncnc(NS(=O)(=O)c2ccc(N)cc2)c1OC | 1.5 µM (active)
CN(C)CC/C=C1\c2ccccc2COc2ccccc21 | 2.54 µM (active)
Cc1oncc1C(=O)Nc1ccc(C(F)(F)F)cc1 | inactive
C[C@@H]1CCC2[C@@H](C)[C@@H](O)O[C@@H]3O[C@@]4(C)CC[C@@H]1[C@@]23OO4 (stereo not given in full) | inactive
C[C@H]1c2cccc(O)c2C(O)=C2C(=O)[C@]3(O)C(O)=C(C(N)=O)C(=O)[C@@H](N(C)C)[C@@H]3[C@@H](O)[C@@H]21 | 8.41 µM (active)
CCN(CC)CCOc1ccc2c(=O)c3ccc(Cl)cc3n(CCN(CC)CC)c2c1 | 0.53 µM (active)
COc1cc2c(cc1C(F)(F)F)N(C(=O)Nc1cc(F)cc(-c3cccnc3)c1)CC2 | 3.35 µM (active)
CN1CC[C@H](CN2c3ccccc3Sc3ccccc32)C1 | 10.6 µM (active)
CC[C@H]1OC(=O)[C@H](C)[C@@H](O[C@H]2C[C@@](C)(OC)[C@@H](O)[C@H](C)O2)[C@H](C)[C@@H](O[C@@H]2O[C@H](C)C[C@H](N(C)C)[C@@H]2O)[C@](C)(O)C[C@@H](C)CN(C)[C@H](C)[C@@H](O)[C@]1(C)O | 9.43 µM (active)
O[C@H](c1cc(C(F)(F)F)nc2c(C(F)(F)F)cccc12)[C@H]1CCCCN1 | inactive
CC[C@@H](C)[C@H]1O[C@]2(CC[C@H]1C)C[C@@H]1C[C@@H](CC=C(C)[C@@H](O[C@H]3C[C@H](OC)[C@@H](O[C@H]4C[C@H](OC)[C@@H](O)[C@H](C)O4)[C@H](C)O3)[C@@H](C)C=CC=C3CO[C@@H]4[C@H](O)C(C)=C[C@@H](C(=O)O1)[C@]34O)O2 | inactive
CC(C)N=C(N)N=C(N)Nc1ccc(Cl)cc1 | 0.0298 µM (active)
COc1cc(NC(C)CCCN)c2ncccc2c1 (stereo not given) | 0.804 µM (active)
C=CC(C)=C[C@@]1(C)SC(=O)C(C)=C1O | inactive
CC(C)(C)c1cc(O)c(CN)c(C(C)(C)C)c1 | 0.15 µM (active)

Structure (SMILES) | Potency
CN(C)c1ccc2nc3ccc(=[N+](C)C)cc-3sc2c1 | 0.0049 µM (active)
CCc1nc(N)nc(N)c1-c1ccc(Cl)cc1 | inactive
Cc1nc2c(C#N)cccc2n1-c1ccc(C(=O)NC2CC2)s1 | 0.0237 µM (active)
CN([C@@H](Cc1ccc(OS(=O)(=O)c2cccc3cnccc23)cc1)C(=O)N1CCN(c2ccccc2)CC1)S(=O)(=O)c1cccc2cnccc12 | inactive
NC(=NCc1ccccc1)NC(=O)c1nc(Cl)c(N)nc1N | inactive
CCc1ccc(OCc2ccccc2C(=O)Nc2ccc3nc(C)cc(N)c3c2)cc1 | 1.19 µM (active)
OB1OCc2cc(F)ccc21 | inactive
CN(C)CCOC(c1ccccc1)c1ccccc1 | inactive
CN1CCN(CCCN2c3ccccc3Sc3ccc(S(=O)(=O)N(C)C)cc32)CC1 | 0.716 µM (active)
Cc1cccc(C)c1OCC(=O)N[C@@H](Cc1ccccc1)[C@@H](O)C[C@H](Cc1ccccc1)NC(=O)[C@H](C(C)C)N1CCCNC1=O | inactive
C[C@@H]1[C@@H](CC(C[C@H]2O[C@@H]3O[C@]4(C)CC[C@@H]5[C@H](C)CC[C@@H]([C@H]2C)[C@@]35OO4)C(=O)NCc2ccc(F)cc2)O[C@@H]2O[C@]3(C)CC[C@H]4[C@H](C)CC[C@@H]1[C@@]24OO3 (stereo not given in full) | inactive
CNCCC(Oc1ccccc1OC)c1ccccc1 (stereo not given) | 3.35 µM (active)
CC1=CC(=O)c2ccccc2C1=O | 2.37 µM (active)
CC(=O)O[C@@]12CO[C@@H]1C[C@H](O)[C@@]1(C)C(=O)[C@H](O)C3=C(C)[C@@H](OC(=O)[C@H](O)[C@@H](NC(=O)OC(C)(C)C)c4ccccc4)C[C@@](O)([C@@H](OC(=O)c4ccccc4)[C@H]21)C3(C)C | 0.0094 µM (active)
C[C@H](N)CN1CCc2ccc(Br)cc21 | 1.5 µM (active)
CCCCN(CCCC)CC(O)c1cc(Cl)cc2c1-c1ccc(Cl)cc1C2=Cc1ccc(Cl)cc1 (stereo not given) | inactive
CNC(=O)c1cc(Oc2ccc(NC(=O)Nc3ccc(Cl)c(C(F)(F)F)c3)cc2)ccn1 | 4.21 µM (active)
